From PubChem
A selection: hits, their analogues and other compounds. The true share with any hit is near 7.5%.
Rab9 promoter act: Rab9 promoter activation; actives 2.8% (n = 320,000); Potency, µM (series often up to 9.22 µM), for the others: top-dose activation, negative = inhibition, actives largely listed as activators; Huh7 Rab9 promoter-luciferase reporter, luminescence, 24 h; also: % of control where 0% means no effect; nearly all actives have a fitted effect of over 60% in size
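Cells were plated at 1500 per well in reduced-serum medium with 10% FBS and left 2 h. Compound in DMSO was then added for 24 h at 37 °C. Reporter signal was read by luminescence after 10 min with luciferase detection reagent.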
Luc counter: blocks Kinase-Glo luciferase, a counter-screen artifact; Q27757; Kinase-Glo luciferase, ATP luminescence, 8 min; Potency, µM (doses to about 38.3 µM), inactives show at the top dose activity change, negative = inhibition, hits mostly inhibitors; actives 0.28% (n = 200,000); AID 1379; also: % is scaled to controls: 0 for no effect and ±100 for the full control effect; nearly all actives have a fitted effect of over 60% in size
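Compound is pinned into ATP-containing buffer (10 uM ATP, imidazole pH 7.2, 7 mM MgCl2). Kinase-Glo luciferase reagent is then added. Light output is recorded following an 8-min room-temperature incubation.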
ELG1 genotox: inducers of genotoxicity in HEK293T ELG1-luciferase cells. HEK293T ELG1-luciferase reporter, luminescence, 16 h. Potency, µM (titrated, usually from 46 µM), without a hit: at the top dose activity change, positive = activation, hits mostly activators. actives 1.3% (n = 330,000). AID 504466; also: % of control where 0% means no effect; nearly all actives have a fitted effect of over 60% in size
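Genotoxic stress is detected as increased luminescence from luciferase-tagged ELG1 in HEK293T cells, measured with ONE-Glo after a 16 hr treatment at 37 °C.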
SMN2 splice up: increases expression of the SMN2 splice variant; HEK293 SMN2-luciferase splicing reporter, luminescence, 30-36 h; Potency, µM (titrated, usually from 46.1 µM), without a hit: at the highest dose activity change, positive = activation, actives largely listed as activators; actives 2.8% (n = 210,000); AID 1458; also: % of control where 0% means no effect; nearly all actives have a fitted effect of over 55% in size
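HEK293 cells carry an SMN2 […]–luciferase reporter in which exon 7 inclusion puts luciferase in frame. Cells were plated 10-12 h before compound addition, then incubated 30-36 h at 37C. ONE-Glo luminescence was read; sodium butyrate at 4.5 mM final served as control.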
NPC1 promoter act: activates the NPC1 promoter; Huh7 NPC1 promoter luciferase reporter, 24 h; Potency, µM (top dose mostly 9.22 µM), inactives show top-dose activation, hits mostly activators; actives 2.4% (n = 320,000); also: % of control where 0% means no effect; nearly all actives have a fitted effect of over 60% in size
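Luminescence from an NPC1 promoter-driven luciferase reporter in stably transfected Huh7 cells was measured after 24 h compound treatment at 37 °C, followed by 10 min ambient incubation with luciferase detection reagent.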
FLuc counter: inhibits or activates purified firefly luciferase, miR-21 counter-screen; AID 588342; P08659; actives 6.9% (n = 360,000); purified FLuc, Km substrates, luminescence inhibition; Potency, µM (series often up to 57.5 µM), for the others: top-dose activity change, negative = inhibition, usual class: inhibitors;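 also: plate controls were vehicle for no effect and reference inhibitor for full effect; nearly all actives have a fitted effect of over 55% in size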
Target sequence (P08659 whole entry, looked up): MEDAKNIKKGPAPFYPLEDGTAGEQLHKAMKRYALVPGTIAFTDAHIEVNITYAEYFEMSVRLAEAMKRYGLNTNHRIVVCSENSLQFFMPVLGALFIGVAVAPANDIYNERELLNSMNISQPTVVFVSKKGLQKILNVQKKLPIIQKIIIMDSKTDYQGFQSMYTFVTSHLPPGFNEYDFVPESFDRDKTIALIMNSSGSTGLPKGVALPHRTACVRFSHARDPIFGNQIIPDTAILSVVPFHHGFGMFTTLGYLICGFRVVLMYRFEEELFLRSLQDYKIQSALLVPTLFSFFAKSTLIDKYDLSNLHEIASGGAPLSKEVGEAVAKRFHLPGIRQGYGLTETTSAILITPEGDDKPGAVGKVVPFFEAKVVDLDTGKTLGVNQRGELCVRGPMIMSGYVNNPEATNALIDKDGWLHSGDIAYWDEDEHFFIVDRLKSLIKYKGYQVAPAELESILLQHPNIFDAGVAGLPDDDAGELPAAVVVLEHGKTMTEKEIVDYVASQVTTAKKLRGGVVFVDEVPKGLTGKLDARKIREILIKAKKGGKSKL
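Purified P. pyralis luciferase (10nM final) with 10uM D-luciferin and 10uM ATP (Km levels) in 50mM Tris acetate pH 7.5, 10mM Mg acetate, 0.01% Tween-20, 0.05% BSA; qHTS 6-point titration, ~60 µM downward; luminescence read.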
* marks the source's active call; other numbers are inactive results; ? = inconclusive; . = not tested or not shown; [ ] = dose if it differs, or a comment. Calls follow the shape of the dose curve; as a rule, active = well fitted curve in the direction sought with a large enough effect; inconclusive = small, poorly fitted or top-dose-only effect, or another doubt; inactive = no such curve, though single readings can be large; an effect the other way counts as inactive or inconclusive. Potency is read from the fitted curve at half-maximal effect.

SMILES	Rab9 promoter act	Luc counter	ELG1 genotox	SMN2 splice up	NPC1 promoter act	FLuc counter
CCN(CC)CCCNC(=O)c1ccc2nc(CCc3ccccc3)oc2c1	.	.	.	.	.	-2%
Cc1cc(C)c2c(=O)cc(C(=O)Nc3ccc(S(=O)(=O)N(C)Cc4ccccc4)cc3)oc2c1	.	.	.	10%	.	4%
CCOC(=O)c1c(C)oc2c1c(C=NCC1CCCO1)c(O)c1ccccc12 (stereo not drawn)	-3%	-5%	-11%	25%	0%	9.5µM*
O=C(Oc1ccc2c(c1)OCC2=O)c1ccc(Cl)cc1	0%	.	0%	.	-6%	?
Nc1nc(CSc2nc3ccccc3[nH]2)cs1	?	0%	12%	19%	?	?
CC(C)[C@H](NC(=O)c1ccccc1F)C(=O)Nc1ccc2c(c1)OCO2	1%	.	12%	.	-1%	-1%
COc1cc2c(cc1OC)C(COc1ccccc1OC)N(C(=O)c1ccccc1OC)CC2 (stereo not drawn)	.	.	.	.	.	1%
Cc1c(Cl)cccc1Nc1nc(N)nc(CSCCO)n1	-2%	3%	-2%	1%	2%	2%
CCCC(=O)NCc1nc2cccnc2n1Cc1ccc(F)cc1	.	.	.	.	.	2%
COc1ccc(/C=C2\CC/C(=C\c3ccc(OC)c(OC)c3)C2=O)cc1OC	-6%	-1%	12%	4%	1%	1.2µM*
CN(C)c1ccc(/C=C(\Cl)c2nc3ccccc3s2)cc1	1µM*	13µM*	?	-111%	2.5µM*	1.2µM*
O=C(O)CCCCCn1c(O)c(C=C2N=c3ccccc3=N2)sc1=S	-3%	0%	-1%	-4%	0%	9.5µM*
O=C(Nc1cccc(S(=O)(=O)N2CCCC2)c1)c1ccc2c(=O)n3c(nc2c1)CCCCC3	-22%	-4%	-10%	-57%	-6%	12µM*
Cc1ccc(-c2cc(N)n(-c3ccc(C)cc3)n2)cc1	3.5µM*	-5%	?	?	2.5µM*	13µM*
COCCN(C(=O)COC(=O)/C=C/c1ccc2ccccc2n1)c1c(N)n(Cc2ccccc2)c(=O)[nH]c1=O	2%	.	-3%	.	-4%	?
CCc1ccc(NC(=O)C2CCN(S(=O)(=O)c3ccc4[nH]c5c(c4c3)CCCCC5)CC2)cc1	.	.	.	.	.	-7%
C[C@@H](C(=O)Nc1ccc2ccccc2c1)[C@H]1C[C@]1(C)[C@H](NC(=O)c1ccccc1)c1ccccc1	.	3%	.	-36%	.	.
C/C(=N\Nc1ccccn1)c1ccc(C(C)C)cc1	?	0%	13%	?	?	9.5µM*
COc1ccccc1OCc1ccc(C(=O)N(C)C)o1	-8%	-7%	18%	?	2%	?
O=C(Nc1ccc2c(c1)OCO2)NC1CCN(Cc2ccccc2)CC1	2%	-2%	?	?	12%	17µM*
CCOc1ccc(NC(=O)Cn2nnc(C(=O)NCCc3ccccc3)c2N)cc1	.	.	.	-2%	.	0%
O=[N+]([O-])c1cccn2cc(-c3ccc(Br)cc3)nc12	2.8µM*	2%	?	.	?	?
CCOC(=O)CSc1nc2nc(C)cc(C)n2n1	2%	2%	-5%	8%	-5%	0%
O=C(/C=C/c1ccc(Cl)cc1Cl)Nc1ccc(CN2CCOCC2)cc1	-22%	0%	9%	-77%	-8%	7.6µM*
O=C(Nc1nccs1)c1sc2cc(Cl)ccc2c1Cl	4µM*	-6%	13%	?	3.5µM*	2.7µM*
SMILES	Rab9 promoter act	Luc counter	ELG1 genotox	SMN2 splice up	NPC1 promoter act	FLuc counter
Cc1ccc(NC(=O)CN(C)S(=O)(=O)c2ccc3c(c2)CCC(=O)N3)c(C)c1	.	.	.	-15%	.	6%
O=C(N/N=C/c1ccccc1Cl)c1n[nH]c2c1CCCC2	?	3.2µM*	0.29µM*	0.35µM*	0.63µM*	0.21µM*
COc1ccc(C(=O)Nc2ccccn2)cc1	-4%	0%	-2%	2%	-2%	2%
CC(=O)N1CCc2cc(S(=O)(=O)CCC(=O)N3CCN(c4cc(C)ccc4C)CC3)ccc21	-7%	.	-6%	.	-6%	3%
CCOC(=O)CNC(=O)CSc1nnc(NC(=O)c2ccc(S(=O)(=O)N3CCOCC3)cc2)s1	0%	.	3%	.	-2%	?
CCOC(=O)c1ccccc1NC(=O)c1sc2nc3n(c(=O)c2c1C)CCCC3	.	.	.	.	.	5%
CC1CCN(C(=O)c2cc(-c3cccc(Cl)c3)on2)CC1	.	.	.	?	.	24µM*
CN(c1cccc(Cl)c1)S(=O)(=O)c1cccc(C(=O)Nc2nc3ccccc3[nH]2)c1	-4%	-1%	-15%	-96%	1%	-17%
CCOc1ccc(NC(=O)CSc2nc(NS(=O)(=O)c3ccc(C)cc3)cc(=O)[nH]2)cc1	1%	.	0%	.	0%	21µM*
O=C(OCc1csc(-c2ccccc2)n1)c1ccccc1O	4µM*	-12%	?	20%	27%	6µM*
COc1ccc(C(=O)/C=C(\C)Nc2ccc3c(c2)OCO3)cc1	2.2µM*	-8%	?	?	3.2µM*	4.8µM*
O=C(Nc1ccc(C(=O)N2CCN(c3cccc(Cl)c3)CC2)cc1)c1nsc2ccccc12	.	.	.	.	.	4.3µM*
CC(NC(=O)c1csc2ccccc12)C1CCCO1 (stereo not drawn)	2%	-3%	?	15%	12%	-11%
CCCN(CC1CCCO1)C(=O)c1cc(COc2ccc(F)cc2F)on1 (stereo not drawn)	-1%	.	-4%	.	-1%	-2%
CCCn1c(=O)c2ccccc2n2c(SCc3nc4ccccc4s3)nnc12	?	-5%	?	?	3%	11µM*
COc1ccc(-c2csc(Nc3cccnc3)n2)cc1OC	28%	10%	4%	-13%	15%	2.4µM*
COc1ccc2c(c1)c1c(c(=O)n(-c3cccc(C)c3)c(=O)n1CC(=O)Nc1c(C)cc(C)cc1C)n2C	.	.	.	.	.	2%
COc1ccc(-c2cc(C(F)(F)F)n3ncc(-c4ccccc4)c3n2)cc1	.	.	.	0%	.	-3%
C/C(=N/N=C(/C)c1cccs1)c1cccs1	?	.	?	.	?	4.8µM*
Cc1cnc2c(c1SCC(=O)N(C)c1ccccc1)c(=O)n(C)c(=O)n2C	.	.	.	.	.	-1%
COc1ccc(NC(=O)Nc2nc3c(s2)CCCC3)cc1	1.8µM*	1%	18%	13µM*	4µM*	4.8µM*
O=C(O)c1cccnc1SCc1cccc(Br)c1	1%	.	2%	.	-6%	?
